# Results published in PubChem BioAssay (NCATS).
# Results filed as inconclusive are left out. Unmarked numbers belong to inactive results. Active and inactive are the calls of the source. Calls follow the shape of the dose curve; as a rule, active = well fitted inhibition curve with a large enough effect; inconclusive = small, poorly fitted or top-dose-only effect; inactive = flat fitted curve, though single readings scatter.
# Assay: qHTS for differential inhibitors of proliferation of Plasmodium falciparum line Dd2 (AID 1882); also: nearly all actives have a fitted effect of over 65% in size
# Conditions: Potency: Plasmodium falciparum Dd2 proliferation inhibition; series mostly up to 28.7 µM; activity change, negative = inhibition: at the top concentration
# Excerpt: NIH Molecular Libraries Probe Production Network [MLPCN]
# NIH National Institute of Allergy and Infectious Diseases [NIAID]
# NIH Chemical Genomics Center [NCGC]
# Assay Provider: Xinzhuan Su, NIAID
# Plasmodium falciparum is a virulent malarial parasite that kills 1-2 million people worldwide each year. Transmitted by mosquitoes, the sporozoite form of the parasite enters the blood stream to infect hepatocytes, where they become merozoites that infect red blood cells (erythrocytes). Within erythrocytes, merozoites begin a […] cycle of growth and division, after which the parasite is released to infect new red blood cells. Gametocytes, which form within erythrocytes as well, circulate in the bloodstream and are ingested by the mosquito, thereby completing the life cycle. To profile malarial isolates for differential chemical responses and to identify inhibitors of malarial growth, an assay that measures P. falciparum growth and replication within erythrocytes was employed. This assay uses a DNA binding fluorescent dye (SYBR Green) to detect parasite DNA following cell lysis. Because mature erythrocytes lack DNA, only Plasmodium-derived DNA is detected. The P. falciparum line Dd2, derived from a malarial isolate from […], was used.
# NCGC Assay Protocol Summary:
# The SYBR Green viability assay was adapted from a method described previously (Plouffe et al., 2008). For screening 3 ul culture medium was dispensed into 1536 well black clear bottom plates (Aurora Biotechnologies) using a Multidrop Combi (Thermo Fisher Scientific Inc.), 23 nL compounds in DMSO were added by a pin tool (Kalypsys), and 5 ul of erythrocytes infected with P. falciparum line Dd2 (0.3% parasitemia, 2.5% hematocrit final concentration) were added. The plates were incubated at 37 C in a humidified incubator in 5% CO2 for 72 h, and 2 ul lysis buffer (20 mM Tris HCl, 10 mM EDTA, […]% saponin, 1.6% triton X, 10X SYBR Green I supplied as 10,000X […] by Invitrogen) was added to each well. The plates were mixed for 25 sec with gentle shaking and incubated overnight at room temperature in the dark. The following morning, fluorescence intensity at 485(14) nm excitation and 535(25) nm emission wavelengths was measured on an EnVision (Perkin Elmer) plate reader. Plate reads were normalized relative to the control inhibitor (0.29 uM artemisinin) and vehicle (DMSO) wells present on each plate and then corrected by an algorithm using vehicle-only control plates at the beginning and end of the compound plate stack.
# Plouffe D, Brinker A, McNamara C, Henson K, Kato N, Kuhen K, Nagle A, Adrian F, Matzen JT, Anderson P, Nam TG, Gray NS, Chatterjee A, Janes J, Yan SF, Trager R, Caldwell JS, Schultz PG, Zhou Y, Winzeler EA. […] Proc Natl Acad Sci U S A. 2008, 105(26), pp 9059-64.
# Potency is read from the fitted curve at half-maximal effect.
SMILES,Potency,"activity change, negative = inhibition"
CC(C)NCC(O)COc1cccc2ccccc12 (stereo not given),8.91 µM (active),–
COc1ccccc1N1CCN(CCCCNS(=O)(=O)c2cccc3c(N(C)C)cccc23)CC1,10 µM (active),–
Clc1ccc(N2CCN(Cc3c[nH]c4ncccc34)CC2)cc1,–,-16.6%
CCCCCCCCCCCCCCCCCC(=O)OC(CC(=O)O)C[N+](C)(C)C (stereo not given),–,0.896%
CN[C@H](CC(C)C)C(=O)N[C@H]1C(=O)N[C@@H](CC(N)=O)C(=O)N[C@H]2C(=O)N[C@H]3C(=O)N[C@H](C(=O)N[C@H](C(=O)O)c4cc(O)cc(O)c4-c4cc3ccc4O)[C@H](O)c3ccc(c(Cl)c3)Oc3cc2cc(c3O[C@@H]2O[C@H](CO)[C@@H](O)[C@H](O)[C@H]2O[C@H]2C[C@](C)(N)[C@H](O)[C@H](C)O2)Oc2ccc(cc2Cl)[C@H]1O,–,-7.94%
CN1C2CCC1CC(OC(=O)C(O)c1ccccc1)C2 (stereo not given),–,-9.79%
CN=c1nc(-c2ccccc2)n(-c2ccccc2)s1,–,-19.8%
OC[C@H]1O[C@@H](n2cnc3c(NC4CCCCC4)ncnc32)[C@H](O)[C@@H]1O,–,2.22%
CCCN(CC1CC1)c1nc(C)nc(Nc2c(Cl)cc(Cl)cc2Cl)c1Cl,11.2 µM (active),–
N[C@@H](CC(=O)O)C(=O)O,–,0.466%
CC(C)(C)NCC(O)COc1nsnc1N1CCOCC1 (stereo not given),–,-25.7%
CCCCC/C=C\CC(O)/C=C/c1cccc(CC(O)CCCCO)n1 (stereo not given),–,-3.1%
S=C(S)OC1CC2CC1C1CCCC21 (stereo not given),–,7.4%
Cc1cc(NC(=O)Nc2ccc3c(ccn3C)c2)sn1,–,-27.2%
Fc1cccc(/C=N/N=C/c2cccc(F)c2)c1,–,0.6%
CN1CCc2cc(NC(=O)Nc3cccnc3)ccc21,–,-21.9%
c1ccc(-c2ccccn2)nc1,–,-0.182%
CC12C(=O)OC(=O)C1(C)C1CCC2O1 (stereo not given),4.47 µM (active),–
O=C(O)c1cc(=O)c2c(Cl)cc(Cl)cc2[nH]1,–,2.23%
CN1CCc2ccccc2Cc2[nH]c3ccccc3c2CC1,12.6 µM (active),–

SMILES,Potency,"activity change, negative = inhibition"
CN(C)c1nc2c(Br)c(Br)c(Br)c(Br)c2[nH]1,–,-11.6%
CN1CCc2cccc3c2C1Cc1ccc(O)c(O)c1-3 (stereo not given),6.31 µM (active),–
CN1CCC[C@H]1c1cccnc1,–,3.46%
Cc1ccccc1CNc1ncnc2c1ncn2C1OC(CO)C(O)C1O (stereo not given),–,-4.59%
COc1cc2nc(N3CCN(C(=O)OCc4ccccc4)C(C(=O)NC(C)(C)C)C3)nc(N)c2cc1OC (stereo not given),8.91 µM (active),–
O=C(O)[C@@H]1C[C@@H](C(=O)O)N1,–,-0.961%
N.N.O=C(O)C1(C(=O)O)CCC1.[Pt],–,-19.5%
Oc1cc2c(cc1O)CN(C(=S)NCCc1ccc(Cl)cc1)CCC2,8.91 µM (active),–
C=CC(N)CCC(=O)O (stereo not given),–,-5.6%
O=C(O)c1cc([N+](=O)[O-])ccc1NCCCc1ccccc1,–,-3.57%
CCCCN1CCC(n2c(=O)[nH]c3ccccc32)CC1,–,-17.4%
CC(C)Cc1ccc([C@H](C)C(=O)O)cc1,–,-11.1%
CC(COc1ccc(/C=C/c2ccccc2)cc1)[N+](C)(C)C (stereo not given),5.01 µM (active),–
COc1ccccc1CNCCCCCCNCCCCCCCCNCCCCCCNCc1ccccc1OC,4.47 µM (active),–
c1cnc2c(c1)ccc1cccnc12,2 µM (active),–
NO,–,-19.7%
CC(=O)N[C@H](C(=O)O)C(C)(C)SN=O,–,-0.151%
O=C(O)CC[C@@H](C(=O)O)N1C(=O)c2ccccc2C1=O,–,2.59%
CC1(C)CCC=[N+]1[O-],–,1.29%
O=C(c1cc(O)c(O)c([N+](=O)[O-])c1)c1ccccc1F,–,-9.56%
